Compound activity deposited in PubChem BioAssay by The Scripps Research Institute Molecular Screening Center.
TEAD-YAP inh – TEAD-YAP interaction inhibition. HEK-TIYL cells, TEAD-Gal4/YAP UAS-luciferase luminescence. inhibition, % at 9.12 µM. actives 1.4% (n = 640,000); in the data active = inhibition above about 32%;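 note: 0% = median of test compound wells and 100% = reference inhibitor wells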
GPR151 activ – activators of human GPR151 | Q8TDV0 | PathHunter beta-arrestin GPR151 cells, luminescence | actives 1% (n = 650,000) | activation, % at 11.2 µM; in the data active = activation above about 4.9%;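 note: 0% = median of compound wells and 100% = cells with positive control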
MITF primary – inhibitors of human MITF | O75030 | AID 1259374 | inhibition, % at 2.6 µM | actives 0.91% (n = 650,000) | AlphaScreen MITF homodimerization, bead proximity signal; in the data active = inhibition above about 50%;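 note: 0% = vehicle wells with protein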
Target sequence (O75030 whole entry, looked up): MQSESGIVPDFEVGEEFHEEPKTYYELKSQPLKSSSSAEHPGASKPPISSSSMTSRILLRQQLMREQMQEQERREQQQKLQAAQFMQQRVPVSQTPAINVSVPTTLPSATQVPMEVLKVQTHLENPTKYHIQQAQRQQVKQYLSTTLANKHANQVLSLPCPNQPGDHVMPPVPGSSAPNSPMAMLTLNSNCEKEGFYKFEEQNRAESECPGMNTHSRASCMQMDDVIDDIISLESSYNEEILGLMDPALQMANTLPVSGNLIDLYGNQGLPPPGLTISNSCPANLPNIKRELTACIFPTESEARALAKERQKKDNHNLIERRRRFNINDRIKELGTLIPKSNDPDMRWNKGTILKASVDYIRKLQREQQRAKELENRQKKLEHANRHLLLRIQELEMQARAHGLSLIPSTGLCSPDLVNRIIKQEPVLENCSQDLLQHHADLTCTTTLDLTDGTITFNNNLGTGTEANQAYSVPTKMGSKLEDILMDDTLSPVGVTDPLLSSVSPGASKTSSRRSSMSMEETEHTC
FBW7 act – activators of human E3 ligase FBW7. AlphaScreen FBW7–phospho-cyclin E peptide binding, activator screen. normalized activity (activation), % at 26.1 µM. actives 0.13% (n = 650,000). AID 1259310; in the data active = normalized activity above about 1.9%;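 note: purified mutant Fbw7 with reduced substrate affinity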
Numbers without * were called inactive. Only some compounds are listed: those with a hit (about 3.5% of all), similar ones and a draw of the others.

SMILES	TEAD-YAP inh	GPR151 activ	MITF primary	FBW7 act
Cc1ccccc1CNC(=O)Nc1ccc(-c2cn[nH]c2)cc1	-9	0	-6	0
FC(F)(F)c1cccc(NCc2cn3cccnc3n2)c1	-1	0	3	2.3*
COc1cc(CN2CCC(N3CCOCC3)CC2)cc(OC)c1OC	-2	0	24	1
COc1cc(-c2cnc3c(Nc4ccc(Cl)cc4)nccn23)cc(OC)c1OC	4	0	-9	0
O=[N+]([O-])c1ccccc1CN1CCCCCCC1	-2	-1	24	0
Nc1ccc2cc3ccc(N)cc3nc2c1	4	0	75*	0
O=C1C(=C2C=CN(CCc3ccccc3)C=C2)C(=O)c2ccccc21	-65	-1	-7	0
O=C(COc1cccc2ccc(N3CCOCC3)nc12)Nc1cccc(F)c1	34*	3	1	0
CCC(=O)c1ccccc1OCCCCN1CCN(C)CC1	8	0	-20	0
COc1ccc2cc(CN(Cc3ccccc3)C(=O)c3ccncc3)c(=O)[nH]c2c1	51*	1	-7	0
CCN(CC)S(=O)(=O)c1ccc(Cl)c(C(=O)Nc2sc3c(c2C#N)CCC3)c1	34*	0	1	1
CSc1ccc(/C=C/c2ccc3cccc(O)c3n2)cc1	34*	-7	13	0
CCOC(=O)c1c(NC(=O)/C=C/C(N)=O)sc2c1CCCC2	43*	-1	5	1
Cc1ccc2c(c1)cc(CN(C(=O)c1ccco1)C1CCCCC1)c1nnnn12	-4	-1	-6	0
COc1ccc(-c2nc3c(=O)n(C)c(=O)nc-3n(C)n2)cc1	98*	-9	5	0
CN1C(=O)c2ccc(NC(=O)c3ccccc3Br)cc2C1=O	-5	-1	2	2.0*
O=C(CSc1ccccc1)N1CCN(c2nc3ccccc3s2)CC1	38*	-7	3	0
CCOC(=O)c1c2c(n(C)c1CN(C)C)C(=O)C(=O)c1ccc(Br)cc1-2	96*	-2	8	0
O=S(=O)(c1ccc(Cl)cc1)N1CCN(Cc2ccc(O)c3ncccc23)CC1	66*	2	4	-1
COC(=O)c1cccc(NC(=O)COc2ccccc2Cl)c1	31	0	7	0
COc1ccc(CC(=O)NCc2ccc(F)cc2)cc1	46*	0	6	0
O=S(=O)(c1ccc(F)c(Cl)c1)N1CCc2ccccc2C1	5	0	11	0
Cc1cc(/C=N/NC(=O)c2cccc(N(C)C)c2)c(C)n1-c1cc(C(=O)O)cc(C(=O)O)c1	-26	-1	52*	0
CCn1c(-c2ccc(Cl)cc2)csc1=Nc1ccccc1	-28	0	25	0
COc1ccc(S(=O)(=O)NCCNc2nc(C)cc(N(C)C)n2)c(OC)c1	32*	-2	9	0
SMILES	TEAD-YAP inh	GPR151 activ	MITF primary	FBW7 act
O=C(C1CCC1)N1CCOc2ccc(CN3CCN(c4ccccn4)CC3)cc2C1	3	-2	-4	0
Cc1cnc(CNC(=O)c2ccc3cncc(-c4ccccc4)c3n2)cn1	63*	0	-4	0
Nc1ccc(Oc2cccc(-c3ccc(N)cc3)c2)cc1	46*	0	6	0
O=C(COc1cccc(N2C(=O)C3C4C=CC(C5CC45)C3C2=O)c1)c1ccc(Cl)cc1 (stereo unspecified)	39*	1	-1	0
CCOC(=O)/C=C1/Nc2ccccc2C(c2ccccc2)(c2ccccc2)N1	13	0	3	0
CSCCC(NC(=O)c1cccc(C)c1)C(=O)OCC(=O)NC(=O)c1cccn1C (stereo unspecified)	-2	-1	-1	0
Cc1ccc(S(=O)(=O)Nc2ccccc2/C=N\n2cnnc2)cc1	48*	0	2	0
CCNc1nc(NC(C)CC)nc(ON=C(C)C)n1 (stereo unspecified)	36*	0	29	0
CCOc1ccc(NC(=O)c2oc3ccccc3c2NC(=O)c2ccco2)cc1	5	0	1	2.6*
O=C(N/N=C/c1cc2c3c(c1O)CCCN3CCC2)c1ccncc1	75*	0	66*	-1
O=C(NCc1cccc(C(F)(F)F)c1)c1ccc2nc(Nc3ccc(-n4ccnc4)cc3)sc2c1	11	0	-1	0
c1ccc(CC2CCN(c3ncnc4sccc34)CC2)cc1	34*	3	1	0
Nc1nnnn1/N=C/C=C/c1cccc([N+](=O)[O-])c1	1	1	23	1
Cc1ccccc1NC(=S)NCC(c1cccnc1)N1CCOCC1 (stereo unspecified)	-8	0	4	0
Cc1cc(Br)ccc1OCC(=O)Nc1ccc(C(N)=O)cc1	-2	0	5	0
O=C1OC(c2ccccc2Br)=N/C1=C\c1ccc(Br)cc1	-4	0	3	0
CCN(CCCNC(=O)Cn1nc(-c2ccc(C)cc2)ccc1=O)c1ccccc1	12	0	-2	0
CCC(C)NCCOc1ccccc1[N+](=O)[O-] (stereo unspecified)	12	1	33	0
Cc1[nH]ncc1-c1ccc(NC(=O)C2COc3c(F)cccc3C2)c(OCCN(C)C)c1 (stereo unspecified)	0	-2	0	0
O=C(Oc1cccnc1)c1ccco1	-11	0	9	0
COc1ccc(/C(C)=N/NC(=O)c2ccccc2[N+](=O)[O-])c(OC)c1	12	1	3	0
O=C(Nc1nc2ccc(NC(=O)C34CC5CC(CC(C5)C3)C4)cc2s1)C1CCCCC1	53*	-2	21	0
N#Cc1c(-n2ncnc2-c2cccs2)sc2c1CCCCC2	64*	1	22	0
COc1ccc(C2C(C(=O)Nc3ccccc3)=C(C)Nc3nnnn32)cc1 (stereo unspecified)	1	0	-9	0
COc1cccc(-c2cc(C(=O)N/N=C/c3ccccc3O)[nH]n2)c1	-18	-1	23	0
SMILES	TEAD-YAP inh	GPR151 activ	MITF primary	FBW7 act
COc1ccc(OC)c(CNc2ncc(-c3cccc(Cl)c3)n2C)c1	45*	-1	37	0
Cc1ccc(C(=O)Nc2noc3ccccc23)cc1	76*	-5	5	0
CC1=NN(c2ccc(Cl)c(C(=O)O)c2)C(=O)/C1=C/c1ccc(-c2ccccc2Cl)o1	-5	0	-18	0
COc1ccc(CN2CCN(Cc3cccc(F)c3)CC2)c(OC)c1OC	6	1	47	0
O=C(Nc1ccccc1C(F)(F)F)c1ccc([N+](=O)[O-])cc1Cl	4	2	5	0
O=C(CN1C(=O)c2ccccc2C1=O)N1CCN(c2ccc(F)cc2)CC1	-3	-2	26	2.0*
